# Results as given in ChEMBL document CHEMBL1201862, “PubChem BioAssay data set” (2004).
# The campaign covered roughly 58,000 sequences. About 4,100 (7.1%) were called active. No stated cut-off is given here; in the data, active = GI50 up to about 1.1 µM and inactive = higher. Only a sample is shown. Measured potencies and affinities stand elsewhere.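 Briefly, cells in 96-well plates were exposed to five compound concentrations for 48 h, and endpoints were estimated by linear interpolation. GI50 = concentration required for 50% inhibition of growth.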
# System: U-251
# Assay: NCI tumour cell line growth inhibition, 48 h
row,Substance,GI50 [µM]
1,"[Bis(aminomethyl)diethylsilane]tetrachloroplatinum(IV), CHEMBL2146203",2
2,"[Bis(aminomethyl)pentamethylenesilane]tetrachloropaltinum(IV), CHEMBL2146204",2.94
3,"[Bis(aminomethyl)tetramethylenesilane]tetrachloropaltinum(IV), CHEMBL2146189",3.59
4,"[Bis(aminomethyl)ethylmethylsilane]tetrachloroplatinum(IV), CHEMBL2146192",6.07
5,"CISPLATIN, CHEMBL11359",1.92
6,"cis-Bis[[(trimethylsilyl)methyl]amino]tetrachloroplatinum(IV), CHEMBL2146191",14.9
7,"[Bis(aminomethyl)dimethylsilane]dichloroplatinum (II), CHEMBL2146201",33.5
8,"[Bis(aminomethyl)tetramethylenesilane]dichloropaltinum(II), CHEMBL2146205",30.3
9,"[Bis(aminomethyl)dimethylsilane]tetrachloroplatinum(IV), CHEMBL2146190",9.42
10,"mu-(1,7-nanodiamine-N,N')bis-(cis-aminedichloroplatimum (II)), CHEMBL2146215",10.3
11,"[Bis(aminomethyl)pentamethylenesilane]dichloropaltinum(II), CHEMBL2146202",2.93
